Measured values taken from PubChem BioAssay (EPA / NIEHS).
Activity calls are given as the source filed them. How the source made its calls: active means hit-call score of the fitted dose curve at least 0.9, where 1 is the maximum; inactive means score below 0.9.

Experiments:
Conditions in all cases: mRNA level, 48 h; actives raise or lower the signal
[1] = read-out: Glutamate-cysteine ligase catalytic (GCLC), GCLC (gene 2729); assay: LTEA_HepaRG_GCLC: Life Technologies and Expression Analysis (LTEA) Assay for Glutamate-cysteine ligase catalytic (GCLC) using HepaRG (AID 2283498)
How it was run: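 Oxidative-stress marker GCLC is measured as mRNA change in human HepaRG liver cells after 48 h chemical treatment in 0.5% DMSO, eight concentrations from 100 uM. Activity is fitted bidirectionally against vehicle.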

[2] = read-out: growth arrest and DNA damage 45 (GADD45G), GADD45G (gene 10912); assay: LTEA_HepaRG_GADD45G: Life Technologies and Expression Analysis (LTEA) Assay for growth arrest and DNA damage 45 (GADD45G) using HepaRG (AID 2283499)
How it was run: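 GADD45G transcript level by qRT-PCR (housekeeping-normalized: ACTB, GAPDH, POLR2A) after 48 h chemical treatment of a single HepaRG lot in serum-free induction medium; eight-point half-log series up to 100 uM in 0.5% DMSO, duplicates, up- or down-regulation scored.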

[3] = read-out: Glutamate-cysteine ligase regulatory (GCLM), GCLM (gene 2730); assay: LTEA_HepaRG_GCLM: Life Technologies and Expression Analysis (LTEA) Assay for Glutamate-cysteine ligase regulatory (GCLM) using HepaRG (AID 2283500)
How it was run: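 GCLM expression quantified by qRT-PCR, normalized to three housekeeping genes, after 48 h chemical treatment of HepaRG cells in duplicate at 8 concentrations (top 100 uM, half-log steps, 0.5% DMSO). Changes fitted both directions against vehicle.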

[4] = read-out: Glutathione S-transferase M3 (GSTM3), GSTM3 (gene 2947); assay: LTEA_HepaRG_GSTM3: Life Technologies and Expression Analysis (LTEA) Assay for Glutathione S-transferase M3 (GSTM3) using HepaRG (AID 2283501)
How it was run: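 GSTM3 transcript levels came from Fluidigm TaqMan qRT-PCR normalized to three housekeeping genes, fitted in both directions against DMSO. HepaRG cultures received chemicals for 48 h in serum-free induction medium (0.5% DMSO), 8 half-log concentrations up to 100 uM, duplicate.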

[5] = read-out: Heat shock 70 kDa protein 1 (HSPA1A), gene 3303; assay: LTEA_HepaRG_HSPA1A: Life Technologies and Expression Analysis (LTEA) Assay for Heat shock 70 kDa protein 1 (HSPA1A) using HepaRG (AID 2283502)
How it was run: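 HSPA1A expression measured by qRT-PCR with ACTB/GAPDH/POLR2A normalization; curves fitted in both directions relative to DMSO vehicle. Exposure: 48 h in HepaRG cells, duplicate 8-point half-log series from 100 uM, 0.5% DMSO, serum-free induction medium.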

[6] = read-out: Hypoxia-inducible factor 1-alpha (Homo sapiens) (UniProt Q16665); assay: LTEA_HepaRG_HIF1A: Life Technologies and Expression Analysis (LTEA) Assay for Hypoxia-inducible factor 1 (HIF1A) Trancription factor using HepaRG (AID 2283503)
How it was run: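 HIF1A transcript level read by qRT-PCR (ACTB, GAPDH, POLR2A normalization) after 48 h chemical exposure of HepaRG cultures. Eight half-log concentrations, top 100 uM, 0.5% DMSO vehicle, duplicates; bidirectional curve fit against DMSO baseline.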

[7] = read-out: 3-Hydroxy-3-Methylglutaryl-CoA Synthase 2 (HMGCS2), HMGCS2 (gene 3158); assay: LTEA_HepaRG_HMGCS2: Life Technologies and Expression Analysis (LTEA) Assay for 3-Hydroxy-3-Methylglutaryl-CoA Synthase 2 (HMGCS2) using HepaRG (AID 2283504)
How it was run: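 Readout is HMGCS2 transcript by qRT-PCR, housekeeping-normalised (ACTB/GAPDH/POLR2A) and fitted bidirectionally against 0.5% DMSO. Differentiated HepaRG cells received chemicals 48 h, duplicate wells, eight half-log concentrations topping at 100 uM.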

[8] = read-out: HGF (gene 3082); assay: LTEA_HepaRG_HGF: Life Technologies and Expression Analysis (LTEA) Assay for Hepatocyte Growth Facto (HGF) using HepaRG (AID 2283505)
How it was run: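 HGF transcript was quantified by TaqMan qRT-PCR against three housekeeping genes after 48 h treatment of HepaRG cells. Exposure ran in duplicate over eight half-log steps topping at 100 uM in 0.5% DMSO vehicle.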

[9] = read-out: Insulin Like Growth Factor 1 (IGF1), IGF1 (gene 3479); assay: LTEA_HepaRG_IGF1: Life Technologies and Expression Analysis (LTEA) Assay for Insulin Like Growth Factor 1 (IGF1) using HepaRG (AID 2283506)
How it was run: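 Expression measured by TaqMan qRT-PCR on a Fluidigm array, with three housekeeping genes for normalisation, after 48 h treatment of HepaRG cells. Top concentration 100 uM with half-log steps, 0.5% DMSO vehicle, bidirectional fit.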

[10] = read-out: Intercellular Adhesion Molecule 1 (ICAM1), ICAM1 (gene 3383); assay: LTEA_HepaRG_ICAM1: Life Technologies and Expression Analysis (LTEA) Assay for Intercellular Adhesion Molecule 1 (ICAM1) using HepaRG (AID 2283507)
How it was run: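 ICAM1 transcript levels measured by qRT-PCR, normalized to three housekeeping genes (ACTB, GAPDH, POLR2A), after 48 h chemical exposure of HepaRG cells. Duplicate eight-point half-log series from 100 uM in 0.5% DMSO; gain or loss fitted against vehicle.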

Measured: AC50

Chain of Hypoxia-inducible factor 1-alpha (Homo sapiens) (Q16665 whole entry, looked up): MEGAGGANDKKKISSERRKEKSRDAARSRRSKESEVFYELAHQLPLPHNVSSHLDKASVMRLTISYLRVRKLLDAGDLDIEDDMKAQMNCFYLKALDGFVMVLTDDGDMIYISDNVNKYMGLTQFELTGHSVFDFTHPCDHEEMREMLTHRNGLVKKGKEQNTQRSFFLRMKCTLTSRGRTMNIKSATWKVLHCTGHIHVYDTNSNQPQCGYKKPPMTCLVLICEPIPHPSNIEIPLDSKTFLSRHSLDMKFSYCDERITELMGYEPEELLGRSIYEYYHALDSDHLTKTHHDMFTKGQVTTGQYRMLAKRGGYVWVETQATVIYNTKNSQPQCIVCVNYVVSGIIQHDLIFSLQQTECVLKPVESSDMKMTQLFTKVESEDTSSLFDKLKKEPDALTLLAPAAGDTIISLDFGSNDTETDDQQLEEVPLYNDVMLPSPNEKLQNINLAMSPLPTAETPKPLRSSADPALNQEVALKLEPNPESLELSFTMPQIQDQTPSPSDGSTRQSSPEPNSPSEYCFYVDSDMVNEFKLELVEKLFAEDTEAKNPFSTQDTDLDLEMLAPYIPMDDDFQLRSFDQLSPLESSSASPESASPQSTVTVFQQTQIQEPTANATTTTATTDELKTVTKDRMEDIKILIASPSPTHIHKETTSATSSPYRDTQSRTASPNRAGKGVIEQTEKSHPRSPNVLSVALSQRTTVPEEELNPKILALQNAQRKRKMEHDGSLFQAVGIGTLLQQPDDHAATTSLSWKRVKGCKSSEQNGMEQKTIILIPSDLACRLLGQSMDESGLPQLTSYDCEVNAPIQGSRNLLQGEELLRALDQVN

CC(=O)C(C)=CC1C(C)=CCCC1(C)C (stereo not given)
inactive: all assays above

COc1cc(S(=O)(=O)O)c(C)cc1N=Nc1c(O)ccc2cc(S(=O)(=O)O)ccc12
inactive: all assays above

Cc1ccccc1Cl
inactive: all assays above

CC1=C(/C=C/C(C)=C/C=C/C(C)=C/CO)C(C)(C)CCC1
active: [5] 68.4 µM | [9] 52.2 µM
inactive: all other assays above

Nc1ccc(S(=O)(=O)c2ccc(N)cc2)cc1
not listed: [6]
inactive: all other assays above

O=C(O)CCCCC(=O)O
inactive: all assays above

COc1cc(C=O)ccc1O
inactive: all assays above

O=c1[nH]cc(F)c(=O)[nH]1
active: [7] 51 µM
not listed: [6]
inactive: all other assays above

Nc1nc(N)c2nc(CNc3ccc(C(=O)N[C@@H](CCC(=O)O)C(=O)O)cc3)cnc2n1
not listed: [6]
inactive: all other assays above

CCOC(=O)C(C)(C)Oc1ccc(Cl)cc1
active: [7] 9.92 µM
not listed: [6]
inactive: all other assays above

CCCc1cc(=O)[nH]c(=S)[nH]1
not listed: [6]
inactive: all other assays above

Cc1ccc(Cl)cc1
inactive: all assays above

CCOc1ccc2c(c1)C(C)=CC(C)(C)N2
active: [7] 20 µM | [9] 12.7 µM
not listed: [6]
inactive: all other assays above

NS(=O)(=O)c1cc2c(cc1Cl)NCNS2(=O)=O
not listed: [6]
inactive: all other assays above

O=c1c(O)c(-c2ccc(O)c(O)c2)oc2cc(O)cc(O)c12
not listed: [6] | [9]
inactive: all other assays above

FC(F)(F)C(F)(F)C(F)(F)C(F)(F)C(F)(F)C(F)(F)CCI
inactive: all assays above

CCCCc1ccc2c(n1)[C@@H](c1ccc(OC)cc1C[C@H](C)C(=O)O)[C@H](C(=O)O)[C@H]2c1ccc2c(c1)OCO2
inactive: all assays above

Cc1cccc(Nc2cc(Cl)nc(SCC(=O)O)n2)c1C
active: [7] 6.99 µM
not listed: [6]
inactive: all other assays above

Cc1nc(C)nc(N2C[C@@H](C)N(c3ccnc([C@@H](C)O)n3)[C@@H](C)C2)n1
active: [8] 15.3 µM
inactive: all other assays above

COc1ccc(C)cc1N
inactive: all assays above

CC1(C)NC(=O)NC1=O
inactive: all assays above

CCCCCCCCCCCCCCCCCC(=O)O
inactive: all assays above
